Assay outcomes: PubChem, National Center for Advancing Translational Sciences (NCATS)
An excerpt weighted towards active compounds, which were near 21% of everything screened.
FBPA Giardia inh = Giardia lamblia aldolase inhibition; A8B2U2; purified Giardia FBPA; Potency, µM (titrated, usually from 59.6 µM), for the others: at the top dose activity, negative = inhibition, most hits filed as inhibitors; hit rate 0.71% among 290,000; further: potency means the concentration at half of the fitted maximal effect; on the % scale 0 is the no-effect control and ±100 the full control effect; nearly all actives have a fitted effect of over 55% in size
Target sequence (A8B2U2 whole entry, looked up): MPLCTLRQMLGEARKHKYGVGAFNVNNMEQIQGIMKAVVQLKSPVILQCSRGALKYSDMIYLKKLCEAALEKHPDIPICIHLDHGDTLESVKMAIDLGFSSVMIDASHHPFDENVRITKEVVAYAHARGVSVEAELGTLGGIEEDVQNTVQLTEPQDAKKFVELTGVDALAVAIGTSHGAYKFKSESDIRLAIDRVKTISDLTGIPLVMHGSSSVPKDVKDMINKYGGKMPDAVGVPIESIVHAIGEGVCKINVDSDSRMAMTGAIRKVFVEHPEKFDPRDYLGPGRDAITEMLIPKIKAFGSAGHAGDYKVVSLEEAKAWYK
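Giardia FBPA (40 nM reagent) was preincubated 10 min at RT with compound (up to 57.5 uM final), then substrate plus GAPDH/TPI/NAD/arsenate coupling system with diaphorase/resazurin was added; resorufin fluorescence (525/598 nm) was read after 20 min.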
CHX counter = counter-screen hit for Shiga toxin inhibitors, cycloheximide; cell reporter, cycloheximide protein synthesis inhibition counterscreen; max response, %; hit rate 12% among 300,000; AID 2314; in the data active means max response mostly above about 13%, no sharp cut-off; inactive means mostly below about 14%; further: read at 38.3 µM for the half of the compounds with a filed dose; 0% is about no effect
Pf growth 96h = P. falciparum growth inhibition at 96 hour, primary screen for plastid delayed-death inhibitors; P. falciparum luciferase reporter growth, 96 h; Potency, µM (highest dose often 28.7 µM), inactives show at the highest dose activity change, negative = inhibition, hits mostly inhibitors; hit rate 6.9% among 320,000; AID 504834; further: potency means the concentration at half of the fitted maximal effect; on the % scale 0 is the no-effect control and ±100 the full control effect
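Luminescence readout: decreased luciferase signal marks inhibited growth of reporter-expressing P. falciparum in infected red cells (2% hematocrit, 0.05% parasitemia final), exposed to compound two generations (96 h, 37 C, 5% CO2).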
NS1 function inh = blocks influenza NS1 protein function | Potency, µM (highest dose often 46.1 µM), for inactives: top-dose activity, positive = more growth | hit rate 0.4% among 270,000; calls by dose curve; further: potency means the concentration at half of the fitted maximal effect; actives are rising curves; nearly all actives have a fitted effect of over 50% in size
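Recovery from NS1-induced slow growth read by OD600 in budding yeast switched to galactose assay medium (pH 6.0, -URA) at 1:100 dilution. Compound 23 nl per well; the matching strain lacking NS1 serves as control.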
Pf growth 48h = inhibits P. falciparum growth in the first generation, 48 h. P. falciparum luciferase growth in erythrocytes, 48 h. Potency, µM (top dose mostly 28.7 µM), for the others: at the highest dose activity change, negative = inhibition, hits mostly inhibitors. hit rate 5.9% among 310,000; further: potency means the concentration at half of the fitted maximal effect; on the % scale 0 is the no-effect control and ±100 the full control effect
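Here the parasites carry a stable luciferase gene and grow inside erythrocytes in Albumax-based RPMI medium with compound for one erythrocytic cycle. Activity is scored as loss of luminescent signal.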
Shiga toxin inh = blocks Shiga toxin action in Vero cells; inhibition, % at 38.7 µM; AID 2315; Vero cells, Shiga toxin protein synthesis inhibition reporter; hit rate 9.2% among 290,000; in the data active means inhibition mostly above about 28%, no sharp cut-off; inactive means mostly below about 43%; further: 0% is about no effect
An asterisk follows results filed as active; i = inactive; ? = inconclusive; · = no result shown; [ ] = another dose, or the depositor's remark. Unless noted, the call rests on the fitted dose curve; in most records, active means well fitted curve in the direction sought with a large enough effect; inconclusive means small, poorly fitted or top-dose-only effect, or another doubt; inactive means no such curve, though single readings can be large; an effect the other way counts as inactive or inconclusive.

SMILES	FBPA Giardia inh	CHX counter	Pf growth 96h	NS1 function inh	Pf growth 48h	Shiga toxin inh
CC(=O)N(Cc1nc2sc(C)c(C)c2c(=O)[nH]1)C1CCCC1	-3%	-2	43%	1%	-4%	-4
COc1ccccc1/C=C/C=N/NC(=O)Cc1cccs1	0%	42*	5%	19%	10%	73*
Cc1cccc(N2CCN(C(=O)CC(NC(=O)c3ccccc3Cl)c3ccccc3)CC2)c1C (stereo not given)	0%	0	?	14%	?	-3
Cc1nn(CC(=O)NC(=O)NC2CCCCC2C)c(=O)c(C#N)c1C (stereo not given)	·	·	-19%	·	-1%	·
CCOc1ccc2nc(N3CCC(C(=O)N4CCC5(CC4)OCCO5)CC3)sc2c1	0%	41*	47%	-53%	23%	119
CCOC(=O)N1CCN(C(=O)/C=C/c2c(C)nn(-c3ccc(F)cc3)c2Cl)CC1	2%	-8	-13%	·	?	16
COc1ccc(C(=O)Nc2ccc(N3CCCCC3)cc2)cc1Br	10%	37*	57%	9%	116%	66*
Cc1ccc(C(=O)N/C(=C\c2ccco2)C(=O)NCCN2CCOCC2)cc1C	·	0	?	0%	9%	-32
Clc1ccc(-c2nnc(COc3ncnc4ccccc34)o2)cc1	9%	34*	43%	·	244%	55*
COc1ccc(C(=O)NCc2ccccn2)cc1[N+](=O)[O-]	3%	1	39%	·	-13%	-1
O=C(NNC(=O)C(O)(c1ccccc1)c1ccccc1)C1CC1	1%	-3	3%	6%	9%	-11
Cc1cc(Oc2cnn(C(C)(C)C)c(=O)c2Cl)cc(C(C)C)c1	-1%	2	8.3µM*	?	12µM*	21
Cn1c(=NC(=O)C2CCCCC2)sc2cc([N+](=O)[O-])ccc21	-3%	42*	31%	·	42%	99*
COc1cccc(NC(=O)C2Cc3ccccc3CN2C(=O)c2ccco2)c1 (stereo not given)	-4%	54*	-17%	-4%	?	79*
CCOC(=O)c1c(C)[nH]c(O)c1C=Nc1ccccc1	-15%	-2	?	-7%	?	-8
Cc1cc(=O)[nH]c(N/N=C/c2ccc(Cl)c([N+](=O)[O-])c2)n1	0%	1	?	7%	2.3µM*	-6
Cc1cc(Cl)ccc1OCC(=O)Nc1cccnc1	5%	38*	8%	-12%	48%	61*
Cc1c(OCC(=O)NCc2cccnc2)ccc2c3c(c(=O)oc12)CCCC3	·	-3	13µM*	1%	-10%	-9
O=C(c1ccc2c3n(nc2c1)-c1ccc(Cl)cc1CO3)N1CCCCC1	-7%	46*	292%	-76%	266%	70*
O=C(CC1CCCC1)Nc1cccc(Br)c1	·	17*	-14%	-37%	3%	56*
C/C(=C(/CCO)SSC[C@@H]1CCCO1)N(C=O)Cc1cnc(C)nc1N	1%[21.7 µM]	·	·	·	·	·
COc1ccccc1N1CCN(c2nc(N)c(C#N)c(CC#N)c2C#N)CC1	?	-1	?	2%	?	-6
CN(CC(=O)Nc1c(F)cccc1F)Cc1cccs1	-12%	14*	40%	10%	16%	35
CC/C(=N\NC(=O)c1nnn(-c2nonc2N)c1CN(C)c1ccccc1)c1ccccc1	-24%	-2	42%	20%	7%	13
CSCCC(NC(=O)c1ccc(Cl)cc1Cl)C(=O)N(C)Cc1nc2ccccc2c(=O)[nH]1 (stereo not given)	·	·	11%	·	-18%	·
SMILES	FBPA Giardia inh	CHX counter	Pf growth 96h	NS1 function inh	Pf growth 48h	Shiga toxin inh
CC(C)C[C@@H](CC(=O)N[C@@H](CCCN)CC(=O)N[C@@H]1CCNC[C@H]1C(=O)N[C@H](CC(=O)N[C@@H](CCC(=O)O)CC(=O)O)Cc1c[nH]c2ccccc12)NC(=O)[C@@H]1CNCC[C@H]1N	-26%	·	·	·	·	·
CC(C)c1nc2sc3c(c2c(=O)o1)CCCC3	-1%	-1	5%	-63%	25%	2
COc1ccc2c(c1)C(=O)[C@H](OC(=O)NCCc1ccc(OC)c(OC)c1)[C@@H](c1ccc(OC)c(Br)c1)O2	-2%	·	·	·	·	·
CCN(CC)CC(=O)N1c2ccccc2CCc2ccc(NC(=O)c3cc(OC)c(OC)c(OC)c3)cc21	-7%	5	9.3µM*	1%	12µM*	9
O=C(NC1CCCCC1)C(c1ccc(F)cc1)N(Cc1cccs1)C(=O)CN1C(=O)c2ccccc2S1(=O)=O (stereo not given)	2%	-2	14%	3%	-1%	-7
COc1ccc(C)cc1NC(=O)CCCN1C(=O)C(c2ccccc2)Oc2cccnc21 (stereo not given)	·	1	20%	-28%	?	-2
COc1ccc(C(=O)NC(=S)NNC(=O)c2cccnc2)cc1	-23%	-11	-19%	-33%	-3%	21
Cc1ccc(C(=O)Nc2ccc(N3CCN(S(C)(=O)=O)CC3)cc2)cc1	0%	10	16%	4%	·	-3
COc1ccc(CCNC(=O)Cc2cc(OC)c(OC)cc2Br)cc1OC	-1%	16*	-61%[5.75 µM]	·	?	20
CC1(C)O[C@H]2C[C@@H]3[C@H]4CCC5=CC(=O)CC[C@@]5(C)[C@]4(F)[C@@H](O)C[C@@]3(C)[C@@]2(C(=O)CCl)O1	-2%[21.7 µM]	·	4.1µM*	·	5.1µM*	·
O=C(c1ccc(F)cc1)[C@@H]1[C@@H](C(=O)c2ccccc2)[C@@]2(C(=O)Nc3ccccc32)[C@H]2c3ccccc3C=CN12	?	11	5.2µM*	23%	?	16
Cc1ccc(-n2nnnc2SCC(=O)Nc2ccc3c(c2)OCCO3)cc1C	10%	7	?	2%	24%	9
O=C(N/N=C/c1cccnc1)C(O)c1ccccc1 (stereo not given)	2%	-1	4%	-1%	2%	9
COc1ccc2cc(C(c3nnnn3CCc3ccccc3)N3CCC(O)CC3)c(=O)[nH]c2c1 (stereo not given)	1%	-6	0%	-7%	-5%	-13
CC(C)C(=O)Nc1cccc(-c2nc3ccccc3o2)c1	8%	5	·	-16%	25%	11
Cc1ccc(C(=O)Nc2ccc(N3CCOCC3)cc2)cc1	-5%	65*	?	-5%	?	36
COCCn1c(SCC(=O)N2CCCCC2)nc2c([nH]c3ccccc32)c1=O	6%	9	?	9%	12µM*	-8
C[C@H]1Cc2c(-c3ccccc3)nc3c(c2CO1)CN(S(=O)(=O)c1ccc2c(c1)OCCN2C)CC3	0%[12.9 µM]	·	·	·	·	·
O=C(Nc1ccc(F)cc1)C1CCCN(c2cnccn2)C1 (stereo not given)	-10%	-3	2%	-3%	24%	10
CCn1ncc(CNC(=O)CCCSc2nc(-c3ccco3)cc(C(F)(F)F)n2)c1C	5%	-5	?	17%	12µM*	-7
O=C(NCc1ccc(F)cc1)c1ccc(NC(=O)C2CCCO2)cc1 (stereo not given)	-5%	-5	-2%	6%	-1%	-12
Cc1cnc(CNc2ccnc(-c3ccccc3C)n2)cn1	8%	·	·	·	·	·
CCC1CCCCN1C(=O)COC(=O)c1n[nH]c2ccccc12 (stereo not given)	3%	19*	·	-2%	51%	-3
